# DT40 TDP1 CPT: DT40-hTDP1 cell growth loss with CPT. 420,000 tested, 12% active. chicken DT40 Tdp1-/-;hTDP1 cells + 20 nM CPT, ATP luminescence, 48 h. Potency, µM (doses to about 46.2 µM), without a hit: at the highest dose activity change, negative = growth inhibition, usual class: inhibitors. AID 686979; also: potency is read from the fitted curve at half-maximal effect; nearly all actives have a fitted effect of over 55% in size
#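 Cell growth measured by CellTiter-Glo luminescence after a minimum 48 h, 37 C compound exposure with 20 nM CPT in Tdp1-knockout DT40 cells stably expressing hTDP1, seeded 400/well; qHTS titration format.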
# IL-1B inflam inh: inflammasome signaling inhibition, IL-1 beta readout; THP-1 LPS/ATP IL-1B secretion, AlphaLISA, 16 h; hits give low values; activity change, % at 57.5 µM; 360,000 tested, 4.7% active; AID 743279; in the data active = activity change below about -50%; inconclusive = mostly about -30% to -49%
#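 Secreted IL-1B measured by AlphaLISA bead assay after 16 h compound exposure of THP-1 cells; compounds (final up to 57.5 uM) added 1 h before LPS (250 ng/mL) and ATP (1.25 mM) stimulation; lower signal means less secretion.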
# Giardia killer: kills Giardia lamblia | Giardia lamblia trophozoite viability | 340,000 tested, 0.15% active | activity change, % at 7.66 µM, hits read low; in the data active = activity change below about -80%; inconclusive = between about -30% and that limit;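 also: parasites exposed to compound for two days anaerobically before the ATP read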
#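 Giardia trophozoites, 100 cells per well, were exposed to compounds for 48 hrs at 37 deg C under anaerobic conditions; viability was then read as ATP content by bioluminescence after 15-30 min at room temperature.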
# DT40 TDP1 no CPT: qHTS for Inhibitors of human tyrosyl-DNA phosphodiesterase 1 (TDP1): qHTS in cells in absence of CPT | DT40 Tdp1-/- hTDP1 cells, no CPT, ATP luminescence, 48 h | AID 686978, 2013 | Potency, µM (series often up to 46.2 µM), without a hit: at the top dose activity change, negative = growth inhibition, hits mostly inhibitors | 420,000 tested, 15% active; also: potency is read from the fitted curve at half-maximal effect; nearly all actives have a fitted effect of over 55% in size
#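 No-CPT arm: Tdp1-/-;hTDP1 DT40 cells (400/well) plus compounds, incubated ≥48 hr at 37 °C. Readout CellTiter-Glo luminescence.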
# ELG1 DNA repair: ELG1-dependent DNA repair inhibition. Potency, µM (series often up to 46.1 µM), for the others: at the highest dose activity change, negative = inhibition, most hits filed as inhibitors. HEK293T ELG1-luciferase reporter, luminescence, 16 h; DNA damage induced by 5-fluorouridine. 330,000 tested, 2.3% active; also: potency is read from the fitted curve at half-maximal effect; nearly all actives have a fitted effect of over 55% in size
#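 HEK293T cells expressing luciferase-tagged ELG1 (2,000/well) received 5-Fluorouridine plus compound or DMSO for 16 hr at 37 °C. Luciferase was read by ONE-Glo luminescence after 30 min at room temperature.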
# TDP1 inh: TDP1 (human) enzyme inhibition; Q9NUW8; recombinant TDP1, AlphaScreen DNA substrate cleavage; Potency, µM (doses to about 130 µM), for inactives: at the highest dose activity change, negative = inhibition, most hits filed as inhibitors; 350,000 tested, 0.28% active; also: potency is read from the fitted curve at half-maximal effect; nearly all actives have a fitted effect of over 40% in size
# Target sequence (Q9NUW8 whole entry, looked up): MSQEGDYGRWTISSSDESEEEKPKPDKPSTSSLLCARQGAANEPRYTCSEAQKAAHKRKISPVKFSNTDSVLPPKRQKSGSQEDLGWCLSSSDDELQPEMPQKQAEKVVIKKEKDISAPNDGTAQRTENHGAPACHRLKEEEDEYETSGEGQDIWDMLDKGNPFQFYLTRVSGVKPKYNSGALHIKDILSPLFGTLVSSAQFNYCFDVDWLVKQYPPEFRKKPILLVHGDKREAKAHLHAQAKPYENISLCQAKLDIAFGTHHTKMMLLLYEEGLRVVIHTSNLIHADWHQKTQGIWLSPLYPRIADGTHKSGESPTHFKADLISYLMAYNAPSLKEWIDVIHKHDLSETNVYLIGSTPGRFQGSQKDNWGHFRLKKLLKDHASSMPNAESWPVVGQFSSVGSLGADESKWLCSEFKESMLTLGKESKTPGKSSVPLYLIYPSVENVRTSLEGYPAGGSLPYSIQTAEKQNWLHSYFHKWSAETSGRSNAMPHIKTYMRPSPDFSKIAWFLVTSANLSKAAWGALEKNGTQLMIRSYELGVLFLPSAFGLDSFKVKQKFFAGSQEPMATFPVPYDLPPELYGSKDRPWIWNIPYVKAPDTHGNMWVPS
#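 Steps: enzyme plus compound, 15 min RT; add biotin/phosphotyrosine-FITC oligonucleotide (15 nM final), react 5 min; add donor/acceptor beads (10 ug/ml final), 10 min; read AlphaScreen. Tdp1 at 1 nM final.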
# Starred values were filed as active, the others as inactive; i = inactive; ? = inconclusive; / = no result given; ! = not active in a repeat; [ ] = dose if it differs, or a comment. Compounds with a hit are over-represented: about 19% of the library has one in this group of screens. Unless noted, calls follow the shape of the dose curve; as a rule, active = well fitted curve in the direction sought with a large enough effect; inconclusive = small, poorly fitted or top-dose-only effect, or another doubt; inactive = no such curve, though single readings can be large; an effect the other way counts as inactive or inconclusive. % is scaled to controls: 0 for no effect and ±100 for the full control effect.
SMILES,DT40 TDP1 CPT,IL-1B inflam inh,Giardia killer,DT40 TDP1 no CPT,ELG1 DNA repair,TDP1 inh
O=C(NCC(=O)N1CCN(c2ccc(C(F)(F)F)cn2)CC1)c1ccc(Br)o1,20.6µM*,9.1,-26.3,6.51µM*,-16.4%,0.6%
Oc1cc(-c2nc3ccccc3s2)cc2c1OCCN(Cc1cccn1-c1ncccn1)C2,-4.8%[9.04 µM],/,/,16.4µM*,/,/
CN(C)CCSc1nc(N)c2c3c(sc2n1)CN(C)CC3,?,12.0,18.9,?,-0.1%,-1.9%
Oc1ccccc1C1C=C(c2ccc3c(c2)OCO3)NC(c2ccc(Br)cc2)N1 (centres undefined),11.2µM*,/,-9.1,11.2µM*,/,1.9%
Cc1cc([N+](=O)[O-])ccc1NC(=O)C(C)N1CCN(c2ccccn2)CC1 (centres undefined),-26.0%,-10.6,3.5,?,-21.4%,-1.2%
CC1CCc2nc(NC(=O)c3cc(C(C)(C)C)nn3C)sc2C1 (centres undefined),-12.0%,-16.6,-8.9,-7.7%,?,/
C=C1c2nc3ccccc3n2C=C(c2ccc(C)cc2)N1c1ccccc1,8.2µM*,11.3,-7.2,13µM*,/,/
C=CCOc1ccccc1CN1CCCC(CCC(=O)N(C)CCc2ccccn2)C1 (centres undefined),2.8%,6.7,12.2,2.4%,0.8%,/
CCCNC(=O)c1nn2c(C(F)(F)F)cc(-c3ccccc3)nc2c1Cl,?,-15.3,33.2,?,2.2%,/
CCOc1ccccc1NC(=O)NNC(=O)COc1cccc(C)c1C,-20.6%,i,-6.0,?,6.1%,1.9%
COc1ccc(OC)c(NS(=O)(=O)c2cccs2)c1,-5.6%,12.0,-26.0,-26.9%,-0.8%,0.0%
COc1ccc(OC)c(S(=O)(=O)Nc2ccc(O)c3ccccc23)c1,2.06µM*,159.6,15.8,3.26µM*,10.3µM*,7.9%
CCOC(=O)Cc1csc(NC(=O)c2sc3nc4ccc(C)cc4cc3c2N)n1,-0.1%,0.0,-13.9,5.4%,?,5.9%
COc1cc(C2CC(=O)N(c3ccc(C)c(Cl)c3)C3=C2C(=O)OC3)cc(OC)c1OC (centres undefined),-19.3%,/,/,-12.0%,/,-7.1%
Cc1cc(C)c(OCCCCN2CCC(C)CC2)c(Br)c1,?,-78.2*,-13.5,?,?,-2.3%
O=C(Nc1ccc(Cl)c(Cl)c1)Oc1ccc(NC(=O)c2ccco2)cc1,?,-88.2*,9.7,25.9µM*,16.6%,0.5%
COc1cc(/C(C)=N\NC(N)=S)cc(OC)c1OC,-6.1%,2.4,-5.8,5.1%,?,2.6%
CN(C(=O)COC(=O)c1c2c(nc3ccccc13)/C(=C/c1cccc([N+](=O)[O-])c1)CCC2)C1CCS(=O)(=O)C1 (centres undefined),3.26µM*,0.0,-9.5,5.17µM*,5.8µM*,10.8%
CNc1cc(C(=O)O)nc2ccccc12,0.891µM*,/,/,1.12µM*,/,/
CC(=O)c1ccc(N2C(=NC(=O)CCc3ccccc3)SC3CS(=O)(=O)CC32)cc1 (centres undefined),2.6%,-11.9,12.3,9.0%,-1.1%,2.7%
O=C1C[C@@H](c2ccc(O)c(O)c2)Oc2cc(O[C@H]3O[C@@H](CO)[C@H](O)[C@@H](O)[C@@H]3O)cc(O)c21,/,/,/,/,/,-2.3%
CN1C(=O)Cc2cc(S(=O)(=O)CCC(=O)N3CCN(c4cccc(Cl)c4)CC3)ccc21,20.6µM*,/,/,8.2µM*,/,5.3%
CC1(C(=O)NC2CCCCCC2)CCN1C(=O)Cc1ccc(-c2ccccc2)cc1 (centres undefined),?,-8.3,/,14.6µM*,/,/
Cc1cc(Cl)ccc1NC(=O)CN1C(=O)C(=O)N(C2CCCC2)C1=O,-9.2%,-8.6,0.7,-28.8%,6.2%,1.4%
CCOc1ccc(Br)cc1S(=O)(=O)Nc1cccc(S(=O)(=O)N2CCOCC2)c1,-17.0%,32.8,3.9,-12.2%,/,/
SMILES,DT40 TDP1 CPT,IL-1B inflam inh,Giardia killer,DT40 TDP1 no CPT,ELG1 DNA repair,TDP1 inh
CCCCN1CC(N2CCCCC2)CS1(=O)=O (centres undefined),9.9%,-1.8,/,5.8%,/,/
Cc1ccc(CNC(=O)C2(C)CCN2C(=O)Cc2ccc(C(C)(C)C)cc2)cc1 (centres undefined),16.4µM*,-13.8,/,18.4µM*,/,/
COc1ccccc1C(NC(=O)C1CCN(CCOc2ccc(Cl)cc2Cl)CC1)c1ccccn1 (centres undefined),?,0.0,/,?,/,/
O=C(NCc1ccccc1)C(c1cccc2ccccc12)n1c(=O)c(-c2ccco2)nc2ccccc21 (centres undefined),?,-4.6,/,?,/,/
COc1ccccc1OC(C)C(=O)N1CCN(Cc2ccc3c(c2)OCO3)CC1 (centres undefined),5.0%,-16.3,-2.1,1.6%,0.3%,9.5%
Clc1cccc(N2CCN(c3nc4ccccc4c4nc(-c5ccccc5)nn34)CC2)c1,-18.4%,/,/,-21.9%,/,-2.9%
COc1ccc(S(=O)(=O)N2CCCCC2)cc1NC(=O)c1ccc(C)cc1,6.1%,-1.1,-15.9,13.5%,2.7%,-0.2%
O=C(N/N=C/c1cccc2ccccc12)c1n[nH]c2c1CCCC2,4.61µM*,59.9,5.6,4.11µM*,10.9%,-2.6%
CCN(c1ccc(N=Cc2c(O)n(Cc3ccc(OC)cc3)c(=O)c3ccccc23)cc1)C(C)C,7.3%,7.2,-9.0,-4.6%,-8.1%,6.3%
CCOc1ccc2nc(NC(=O)C3(C)CC3(Br)Br)sc2c1 (centres undefined),16.4µM*,-16.5,37.2,23.1µM*,/,/
CC(=O)Nc1cc(-c2cccc(C(=O)NCCO)c2)cn2c(-c3cccc(C(F)(F)F)c3)cnc12,18.4µM*,-14.4,/,23.1µM*,/,/
CCc1ccc2c(c1)NC(=O)C2(C)Cc1ccccc1Cl (centres undefined),?,39.2,/,?,/,/
O=C1C(C=NCc2ccncc2)=C(O)c2ccccc21,-3.5%,29.1,-7.0,-1.5%,27.6%,0.0%
Cc1c(C(=O)Nc2ccc(F)cc2F)sc2nc3n(c(=O)c12)N=C(c1ccccc1)CS3,14.6µM*,/,/,?,/,-1.5%
O=[N+]([O-])c1ccc(N=Nc2c(Cl)cc(O)cc2Cl)cc1,4.11µM*,?,1.6,4.61µM*,?,10.5%
CC[C@]12c3[nH]c4cc(-c5ccco5)ccc4c3CCN1C(=O)[C@@H](CC(=O)NCC13CC4CC(CC(C4)C1)C3)C[C@@H]2C(=O)N1CCN(C(=O)c2ccco2)CC1,9.2µM*,-54.4*,7.8,20.6µM*,-23.5%,0.2%[56.1 µM]

# Bioassay records as filed in PubChem.
